Among all 310,000 compounds or so, about 14,000 (4.5%) showed an effect of 50% or more. The effect is printed as a negative number. This excerpt belongs to a sample that is enriched for strong results.
target: human ether-à-go-go-related gene (hERG) potassium channel (human, UniProt Q12809); test: primary screen, population patch clamp on CHO cells stably expressing hERG; higher = less effect of the substance
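Further: peak tail current of the secondary pulse compared with the same well before compound.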

Sequence of human ether-à-go-go-related gene (hERG) potassium channel (Q12809 whole entry, looked up): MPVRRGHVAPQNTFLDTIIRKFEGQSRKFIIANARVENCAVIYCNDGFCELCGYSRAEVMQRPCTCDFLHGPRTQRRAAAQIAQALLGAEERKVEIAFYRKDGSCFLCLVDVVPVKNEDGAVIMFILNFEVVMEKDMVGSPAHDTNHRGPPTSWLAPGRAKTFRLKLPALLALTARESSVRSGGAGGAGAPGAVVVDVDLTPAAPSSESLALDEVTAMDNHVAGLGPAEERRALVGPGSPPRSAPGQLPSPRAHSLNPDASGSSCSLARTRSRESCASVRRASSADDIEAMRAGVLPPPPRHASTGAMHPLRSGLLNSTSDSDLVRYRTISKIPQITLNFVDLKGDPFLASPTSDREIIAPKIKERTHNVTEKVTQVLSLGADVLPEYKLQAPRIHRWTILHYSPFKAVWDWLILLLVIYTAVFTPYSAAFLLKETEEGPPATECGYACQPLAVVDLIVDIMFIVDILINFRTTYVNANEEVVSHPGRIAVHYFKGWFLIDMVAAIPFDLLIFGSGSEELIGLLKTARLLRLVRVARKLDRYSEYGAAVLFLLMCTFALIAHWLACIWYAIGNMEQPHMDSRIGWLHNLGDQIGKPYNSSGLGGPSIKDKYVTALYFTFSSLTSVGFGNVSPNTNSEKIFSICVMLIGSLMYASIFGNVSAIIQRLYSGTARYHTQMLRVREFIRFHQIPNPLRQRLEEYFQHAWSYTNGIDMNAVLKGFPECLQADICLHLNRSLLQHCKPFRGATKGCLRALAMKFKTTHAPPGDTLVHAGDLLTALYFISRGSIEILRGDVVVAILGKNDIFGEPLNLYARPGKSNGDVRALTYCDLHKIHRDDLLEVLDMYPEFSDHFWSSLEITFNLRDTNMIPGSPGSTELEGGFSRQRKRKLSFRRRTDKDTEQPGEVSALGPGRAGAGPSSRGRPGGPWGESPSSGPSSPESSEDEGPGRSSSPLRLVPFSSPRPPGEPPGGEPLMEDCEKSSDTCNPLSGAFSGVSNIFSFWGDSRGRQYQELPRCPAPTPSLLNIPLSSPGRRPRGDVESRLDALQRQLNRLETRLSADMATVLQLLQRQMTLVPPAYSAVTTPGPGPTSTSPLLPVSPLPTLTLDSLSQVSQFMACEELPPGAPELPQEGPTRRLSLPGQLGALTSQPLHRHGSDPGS

Compound | hERG current change (%, negative = inhibition) at 10uM [%]
O=C(O)CSCC(=O)Nc1cccc(C(F)(F)F)c1 | -6.67
COc1cccc(CNC(=O)C2CCN(S(=O)(=O)N3CCC(C)CC3)CC2)c1 | -3.44
CN(CC(O)COc1ccc(S(=O)(=O)N2CCOCC2)cc1)C1CCCCC1 (stereo not drawn) | -6.74
Cc1ccccc1OCC(=O)NCCc1nc2ccccc2[nH]1 | -9.27
O=C(NCCN1CCOCC1)/C(=C/c1ccc(Cl)cc1)NC(=O)c1ccccc1 | -76.5
CCCCCCCN1CCC(=O)N([C@H](CO)c2ccccc2)CC1 | -63.7
COC(=O)Cc1ccc(NC(=S)NCCO)cc1 | 17.6
O=C(NC1CCN(Cc2ccccc2)CC1)c1ccccc1OCc1ccccc1Cl | -69.2
Cc1ccc(NC(=O)c2ccc(Cl)cc2[N+](=O)[O-])nc1 | 6.4
Cn1c(N)c(S(=O)(=O)N2CCCC2)c(=O)n(C)c1=O | 26.2
Cc1c(Cl)cnc(NC(=O)COC(=O)Cc2coc3ccc4ccccc4c23)c1Cl | -7.96
CCc1sc(C(=O)NCc2ccccc2)cc1C | -9.06
CCOc1ccc(NC(=O)CCN2CCN(S(=O)(=O)c3ccc(OC)cc3)CC2)cc1 | -28.8
O=C(NC1CCN(Cc2ccccc2)CC1)C(NS(=O)(=O)c1cccc2nsnc12)c1ccccc1 (stereo not drawn) | -44.6
COc1cc(OC)cc(C(=O)Nc2ccc3c(c2)CCCN3C(=O)c2cccs2)c1 | -2.41
CCCN1C2CCCC1CC(NC(=S)Nc1cc(C)cc(C)c1)C2 (stereo not drawn) | -83.7
CN(C)/C=N/c1ncc(C(=O)c2ccccc2)s1 | 1.48
Cc1c(NC(=O)CN2CCN(c3ccccc3)CC2)c(=O)n(-c2ccccc2)n1C | 9.86
CCn1c(SCC(=O)N2CCN(c3ccc(F)cc3)CC2)nc2ccccc2c1=O | -45.2

Compound | hERG current change (%, negative = inhibition) at 10uM [%]
Cc1cc(C(=O)CCl)c(C)n1-c1cccc(S(=O)(=O)N2CCOCC2)c1 | -77.4
CCCN(CC(=O)Nc1c(C)cccc1CC)C(=O)SCC | 10
CN(Cc1ccccc1)S(=O)(=O)c1ccc(OCC(=O)Nc2cccc([N+](=O)[O-])c2)cc1 | -9.01
CSc1ncc(CN2CCN(C(C)C)C(CCO)C2)cn1 (stereo not drawn) | -2.82
O=C(NCCn1cccn1)c1ccc(OC2CCN(CCc3ccccc3)CC2)cc1 | -41.3
C#CCNC(=O)C1=C[C@H](c2coc3ccccc3c2=O)C[C@H](OCCCCO)O1 | -45
CCC(C)(NC(=O)Cc1c[nH]c2ccccc12)C(=O)NC1CCCCC1 (stereo not drawn) | 2.32
CCN(CC)CCNC(=O)c1ccc(NC(=O)c2cc(-c3ccco3)nc3ccccc23)cc1 | -30.2
O=C(OCCOCCN=C1NS(=O)(=O)c2ccccc21)c1ccccc1 | 2.47
CC(c1ccco1)N(C(=O)c1cccc(S(=O)(=O)N(C)C)c1)c1ccccn1 (stereo not drawn) | 16
COc1cc(OC)c2c(-c3ccccc3)cc(=O)oc2c1C(CCN1CCCC1)c1ccc2c(c1)OCO2 (stereo not drawn) | -46.9
O=C(c1cccs1)N1CCN(c2cccc(Cl)c2)CC1 | -16.5
COCCNC(=O)C(=O)NNC(=O)CCc1ccccc1 | 8.78
COC(OC)c1ccc(C#N)c(SCc2ccccc2)n1 | 4.03
O=C(Nc1ccccc1C(=O)NC1CC1)c1ccccc1 | 12.9
CC1(C)CC(NC(=O)c2ccc(Cl)c(S(=O)(=O)N(Cc3ccccc3)c3ccccc3)c2)CC(C)(C)N1 | -62.3
Cc1cc(C(=O)CN2C(=O)NC3(CCCCC3)C2=O)c(C)n1C | -10.3
CC(=O)c1cccc(CN2CCC(CO)(CCCc3ccccc3)CC2)c1 | -63.9
CC1CCN(C2(O)C(=O)Nc3ccc(Cl)cc32)CC1 (stereo not drawn) | 4.26

Compound | hERG current change (%, negative = inhibition) at 10uM [%]
COC(=O)c1cc(S(=O)(=O)NCC2CCN(Cc3cccc(F)c3)CC2)cn1C | -18.5
CC(C)(C)c1ccc(C(=O)NCCN2CCCC2)cc1.Cl | -6.48
O=C(NC(=S)Nc1ccc2nc[nH]c2c1)c1ccccc1 | 12.4
Cc1cccc(NC(=S)N(CCN2CCOCC2)Cc2cc3cc4c(cc3[nH]c2=O)OCCO4)c1 | -3.3
CCOc1cccc2c1OC1(C)CC2NC(=O)N1c1cccc(C(=O)N2CCN(c3ccccn3)CC2)c1 (stereo not drawn) | -1.89
CC(=O)NC12CC3CC(C1)CC(C(=O)N1CCN(S(=O)(=O)c4ccccc4[N+](=O)[O-])CC1)(C3)C2 | -20.8
CCCc1cc(=O)oc2c(C)c(OCC(=O)NCCCn3ccnc3)ccc12 | -75.3
CCN(CC)S(=O)(=O)c1cccc(N=Nc2sc(N)nc2C)c1 | -12.8
COc1ccc(CCn2c(N)c(C(=O)NCc3ccco3)c3nc4ccccc4nc32)cc1 | 0.65
Cc1ccn2c(CNCCCn3cccn3)c(C(=O)N3CCCCCC3)nc2c1 | -23.4
OCCC1CN(Cc2ccc(Oc3ncccn3)cc2)CCN1Cc1ccc(F)c(F)c1 (stereo not drawn) | -23.6
COc1ccc(S(=O)(=O)Nc2c(NC3CCCCC3)c3ccccc3oc2=O)cc1 | -45.2
CC(=O)Nc1cccc(-c2nc3ccccc3s2)c1 | -13.4
COc1ccc(CCN(C)CC(=O)Nc2cc(C)nc3ccccc23)cc1OC.O=C(O)C(=O)O | 5.34
O=C(Nc1cccnc1)c1cc2cc(Br)ccc2o1 | 8.93
Nc1nnnn1CC(=O)N/N=C/c1ccc(-c2cccc(Cl)c2)o1 | 8.79
Cc1cc(C)c2c(=O)[nH]c(SCC(=O)Nc3ccc(N(C)C)cc3)nc2n1 | -2.77
Cc1cc(C)c(OCCCNCc2ccccc2)c(Br)c1.O=C(O)C(=O)O | -10.7
CCN(CC)S(=O)(=O)c1cccc(C(=O)Nc2nc3cc4c(cc3s2)OCCO4)c1 | 0.652
